The panel holds about 79,000 compounds, 15% with a hit somewhere; the sample as a whole holds those more often. Active and inactive are the calls of the source. Cut-off read from the data, not from the text of the source: active = growth inhibition above about 70%; inactive = the rest.
Assay: NCI Yeast Anticancer Drug Screen. Data for the sgs1 mgt1 strain (AID 161);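 note: 0% = growth of cultures given vehicle only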
Conditions: S. cerevisiae sgs1 mgt1 strain, at 50.0 µM, stronger effect = higher value
In short: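 Mutant yeast exposed to compound; growth scored against vehicle-only wells.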

Compound | growth inhibition
O=[N+]([O-])c1cccc(S(=O)(=O)N/N=C/c2cc(I)cc([N+](=O)[O-])c2O)c1 | 34.5% (inactive)
COc1cc(N=Nc2cccc(S(N)(=O)=O)c2)c2ccccc2c1N | 97.4% (active)
O=S(=O)(c1ccc(O)cc1)c1ccc(Cl)cc1 | 79.5% (active)
C[N+](C)=c1ccc2nc3c(cc(NCCCNc4cc5oc6cc(=[N+](C)C)ccc-6nc5c5ccccc45)c4ccccc43)oc-2c1 | 67.5% (inactive)
CC(C)(C)C(=O)/C=C/c1ccc2ccccc2n1 | 34.5% (inactive)
CSc1ccc(/C=N/NC(N)=S)cc1 | 81.3% (active)
CN(C)c1ccc(/C=C(\C#N)c2c(F)cccc2F)cc1 | 17.9% (inactive)
O=C(/C=C\c1ccccc1)N1c2ccccc2CC1c1c[nH]c2ccccc12 (stereo not given) | 10.3% (inactive)
COc1cccc(C2c3cc4c(cc3OC(Nc3ccccc3)C2C)OCO4)c1O (stereo not given) | 94.8% (active)
CC(/C=C/c1cccs1)=N\C(=S)NC(N)=S | 26.7% (inactive)
C=C1C(=O)O[C@H]2[C@H](OC(C)=O)[C@@H](C)CCC/C(C)=C/CC[C@@]3(C)O[C@@H]3C[C@@H]12 | 92.8% (active)
CC(=O)O/C=C\COC(C)=O | 42.5% (inactive)
Cn1cc(NC(=O)c2cc(NC(=O)CCCCCCCCC(=O)Nc3cc(C(=O)Nc4cc(C(=O)NCCC(N)N)n(C)c4)n(C)c3)cn2C)cc1C(=O)NCCC(=N)N | 91.5% (active)
CCCCCCCNCCCCCC | 84.7% (active)
Cc1ccc(S(=O)(=O)N(c2ccccc2-c2ccccc2)C(C)C(=O)O)cc1 (stereo not given) | 96% (active)
CCCN1C(=O)c2ccccc2C1=O | 14.1% (inactive)
CCC(CC)COC(=O)c1ccc(O)c(O)c1 | 48.1% (inactive)
COc1ccc(C2SCC(=O)N2c2nncs2)cc1 (stereo not given) | 9.5% (inactive)
O=NN(CCCl)C(=O)Oc1cc(Cl)c(Cl)cc1Cl | 92.7% (active)
O=C(c1ccccc1)c1ccccc1S(=O)(=O)Nc1ccccc1 | 30.2% (inactive)

Compound | growth inhibition
O=S(O)CCCCCSSc1ccccc1 | 30.1% (inactive)
Cc1ccc(C)c(N2C(=O)C(=O)C(c3nc4ccccc4o3)/C(=N\NC(=O)c3ccccc3O)C2=O)c1 (stereo not given) | 63% (inactive)
Nc1ccc2ccccc2c1Cc1c(O)ccc2ccccc12 | 98.9% (active)
CN(C)CCC(=O)C(=Cc1cc(Cl)cc(Cl)c1)C(=O)CCN(C)C | 85.2% (active)
COC(=O)c1c(C(N)=O)c(C)n(NC(=O)c2ccccc2)c1C | 11.1% (inactive)
O=C(O)/C(=C/c1c(O)ccc2ccccc12)c1csc(-c2nc(/C(=C\c3c(O)ccc4ccccc34)C(=O)O)cs2)n1 | 92% (active)
O=C(O)c1c2c(cc3c1CC1(Cc4cc5c(cc4C1=O)CCC5)C3)CCC2 (stereo not given) | 87.3% (active)
CCc1cccc(C(C)(C)C)c1NC(=S)N/C=C(\c1ccccc1)S(=O)Cc1ccccc1 (stereo not given) | 68.2% (inactive)
O=[N+]([O-])c1ccc(N/N=C/COCCO)c([N+](=O)[O-])c1 | 23.1% (inactive)
O=C(O)CSc1nc(-c2ccccc2)c(-c2ccccc2)n1-c1ccccn1 | 82.8% (active)
C[C@]12CCC(=O)C=C1CC[C@@H]1[C@@H]2[C@@H](O)C[C@@]2(C)[C@H]1CC[C@]2(O)C(=O)COC(=O)C1CCCC1 | 87.7% (active)
C[C-](O)O.O/C(=C\[C-](O)c1ccccc1)c1ccccc1.O/C(=C\[C-](O)c1ccccc1)c1ccccc1.[Nd+3] (stereo not given) | 93.3% (active)
[Cl][Pt+2]([Cl])([Cl])[Cl].[NH-]CC1(C[NH-])CCCC1 | 90.3% (active)
CSc1ccc2c(c1)S[S@@](=O)N2 | 56.6% (inactive)
O=S=C(c1ccccc1)N(Cc1ccccc1)Cc1ccccc1 | 96.7% (active)
NNc1c(Cl)c(F)c(Cl)c(F)c1Cl | 47.5% (inactive)
Cc1ccc(C)c(N2C(=O)C(=O)C(c3nc4ccccc4o3)C(=O)C2=O)c1 | 96.3% (active)
NC(=S)N/N=C/c1ccc(Cl)s1 | 67.6% (inactive)
O=c1[nH]ccc(CNC23CC4CC(CC(C4)C2)C3)c1O | 61.9% (inactive)
CN(C)CCSc1cc(-c2ccccc2)c2ccccc2n1 | 39.9% (inactive)

Assay: NCI Yeast Anticancer Drug Screen. Data for the cln2 rad14 strain (AID 165);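 note: 0% = growth equal to vehicle treated cultures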
Conditions: S. cerevisiae cln2 rad14 strain, at 5.0 µM (retest, dose inferred, filed as 0.5), stronger effect = higher value
In short: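 The screen exposed genetically defined yeast (cln2 rad14) to test compounds and scored growth inhibition relative to vehicle-treated controls.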

Compound | growth inhibition
O=[N+]([O-])c1cccc(S(=O)(=O)N/N=C/c2cc(I)cc([N+](=O)[O-])c2O)c1 | -1% (inactive)
COc1cc(N=Nc2cccc(S(N)(=O)=O)c2)c2ccccc2c1N | 34% (inactive)
O=S(=O)(c1ccc(O)cc1)c1ccc(Cl)cc1 | 4% (inactive)
C[N+](C)=c1ccc2nc3c(cc(NCCCNc4cc5oc6cc(=[N+](C)C)ccc-6nc5c5ccccc45)c4ccccc43)oc-2c1 | -29% (inactive)
CC(C)(C)C(=O)/C=C/c1ccc2ccccc2n1 | -66% (inactive)
CSc1ccc(/C=N/NC(N)=S)cc1 | -65% (inactive)
CN(C)c1ccc(/C=C(\C#N)c2c(F)cccc2F)cc1 | 3% (inactive)
O=C(/C=C\c1ccccc1)N1c2ccccc2CC1c1c[nH]c2ccccc12 (stereo not given) | -1% (inactive)
COc1cccc(C2c3cc4c(cc3OC(Nc3ccccc3)C2C)OCO4)c1O (stereo not given) | 4% (inactive)
CC(/C=C/c1cccs1)=N\C(=S)NC(N)=S | -1% (inactive)
C=C1C(=O)O[C@H]2[C@H](OC(C)=O)[C@@H](C)CCC/C(C)=C/CC[C@@]3(C)O[C@@H]3C[C@@H]12 | 3% (inactive)
CC(=O)O/C=C\COC(C)=O | 3% (inactive)
Cn1cc(NC(=O)c2cc(NC(=O)CCCCCCCCC(=O)Nc3cc(C(=O)Nc4cc(C(=O)NCCC(N)N)n(C)c4)n(C)c3)cn2C)cc1C(=O)NCCC(=N)N | 45% (inactive)
CCCCCCCNCCCCCC | 28% (inactive)
Cc1ccc(S(=O)(=O)N(c2ccccc2-c2ccccc2)C(C)C(=O)O)cc1 (stereo not given) | 3% (inactive)
CCCN1C(=O)c2ccccc2C1=O | 10% (inactive)
CCC(CC)COC(=O)c1ccc(O)c(O)c1 | -14% (inactive)
COc1ccc(C2SCC(=O)N2c2nncs2)cc1 (stereo not given) | 2% (inactive)
O=NN(CCCl)C(=O)Oc1cc(Cl)c(Cl)cc1Cl | 37% (inactive)
O=C(c1ccccc1)c1ccccc1S(=O)(=O)Nc1ccccc1 | -8% (inactive)

Compound | growth inhibition
O=S(O)CCCCCSSc1ccccc1 | -9% (inactive)
Cc1ccc(C)c(N2C(=O)C(=O)C(c3nc4ccccc4o3)/C(=N\NC(=O)c3ccccc3O)C2=O)c1 (stereo not given) | 8% (inactive)
Nc1ccc2ccccc2c1Cc1c(O)ccc2ccccc12 | 1% (inactive)
CN(C)CCC(=O)C(=Cc1cc(Cl)cc(Cl)c1)C(=O)CCN(C)C | 0% (inactive)
COC(=O)c1c(C(N)=O)c(C)n(NC(=O)c2ccccc2)c1C | -4% (inactive)
O=C(O)/C(=C/c1c(O)ccc2ccccc12)c1csc(-c2nc(/C(=C\c3c(O)ccc4ccccc34)C(=O)O)cs2)n1 | 46% (inactive)
O=C(O)c1c2c(cc3c1CC1(Cc4cc5c(cc4C1=O)CCC5)C3)CCC2 (stereo not given) | 37% (inactive)
CCc1cccc(C(C)(C)C)c1NC(=S)N/C=C(\c1ccccc1)S(=O)Cc1ccccc1 (stereo not given) | -15% (inactive)
O=[N+]([O-])c1ccc(N/N=C/COCCO)c([N+](=O)[O-])c1 | 4% (inactive)
O=C(O)CSc1nc(-c2ccccc2)c(-c2ccccc2)n1-c1ccccn1 | 18% (inactive)
C[C@]12CCC(=O)C=C1CC[C@@H]1[C@@H]2[C@@H](O)C[C@@]2(C)[C@H]1CC[C@]2(O)C(=O)COC(=O)C1CCCC1 | -18% (inactive)
C[C-](O)O.O/C(=C\[C-](O)c1ccccc1)c1ccccc1.O/C(=C\[C-](O)c1ccccc1)c1ccccc1.[Nd+3] (stereo not given) | 21% (inactive)
[Cl][Pt+2]([Cl])([Cl])[Cl].[NH-]CC1(C[NH-])CCCC1 | 57% (inactive)
CSc1ccc2c(c1)S[S@@](=O)N2 | -16% (inactive)
O=S=C(c1ccccc1)N(Cc1ccccc1)Cc1ccccc1 | 10% (inactive)
NNc1c(Cl)c(F)c(Cl)c(F)c1Cl | 13% (inactive)
Cc1ccc(C)c(N2C(=O)C(=O)C(c3nc4ccccc4o3)C(=O)C2=O)c1 | 30% (inactive)
NC(=S)N/N=C/c1ccc(Cl)s1 | -17% (inactive)
O=c1[nH]ccc(CNC23CC4CC(CC(C4)C2)C3)c1O | 10% (inactive)
CN(C)CCSc1cc(-c2ccccc2)c2ccccc2n1 | 26% (inactive)
